The entries come from a sample that favours hits as a whole.
12-LOX inh: blocks human arachidonate 12S-lipoxygenase; purified 12hLO, xylenol orange hydroperoxide absorbance; Potency, µM (highest dose often 108 µM), inactives show at the top dose activity change, negative = inhibition, hits mostly inhibitors; 580,000 compounds, 1.1% hits; AID 1671190; also: potency is read from the fitted curve at half-maximal effect
Target sequence (P18054 whole entry, looked up): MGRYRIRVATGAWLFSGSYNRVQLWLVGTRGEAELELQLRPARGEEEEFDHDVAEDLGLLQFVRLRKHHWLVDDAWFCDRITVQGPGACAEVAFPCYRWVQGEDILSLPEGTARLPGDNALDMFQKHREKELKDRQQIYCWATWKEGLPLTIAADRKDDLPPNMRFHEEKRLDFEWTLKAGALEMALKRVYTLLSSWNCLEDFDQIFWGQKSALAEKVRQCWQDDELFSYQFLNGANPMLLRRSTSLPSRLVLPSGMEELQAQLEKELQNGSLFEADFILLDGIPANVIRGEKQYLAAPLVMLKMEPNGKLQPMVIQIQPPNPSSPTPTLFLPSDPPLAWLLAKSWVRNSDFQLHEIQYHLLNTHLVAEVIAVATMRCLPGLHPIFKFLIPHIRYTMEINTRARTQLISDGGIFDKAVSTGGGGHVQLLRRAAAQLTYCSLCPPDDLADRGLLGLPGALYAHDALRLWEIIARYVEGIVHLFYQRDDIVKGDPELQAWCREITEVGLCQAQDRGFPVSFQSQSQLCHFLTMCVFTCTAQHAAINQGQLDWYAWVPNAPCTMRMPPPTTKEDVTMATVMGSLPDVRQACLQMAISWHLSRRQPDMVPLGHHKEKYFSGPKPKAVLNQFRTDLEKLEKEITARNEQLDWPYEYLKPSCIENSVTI
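Purified human 12hLO (150 nM final) in 25 mM Hepes, 0.01% Triton X-100, pH 7.0 was preincubated 15 min at room temperature with compound. Then 40 uM arachidonic acid was added, 30 min. Hydroperoxide was read by Fe-XO absorbance ratio 573/405 nm.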
DT40 TDP1 CPT: DT40-hTDP1 cell growth loss with CPT. chicken DT40 Tdp1-/-;hTDP1 cells + 20 nM CPT, ATP luminescence, 48 h. Potency, µM (highest dose often 46.2 µM), without a hit: at the top dose activity change, negative = growth inhibition, actives largely listed as inhibitors. 420,000 compounds, 12% hits. AID 686979; also: potency is read from the fitted curve at half-maximal effect; nearly all actives have a fitted effect of over 55% in size
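Chicken DT40 Tdp1-/- cells stably complemented with human TDP1 were seeded at 400 cells/well in medium containing 20 nM camptothecin, exposed to pin-transferred compounds, and grown at 37 °C for at least 48 hr. Viability was read as ATP luminescence.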
HT1080 IDH1KD tx: toxicity to HT-1080 IDH1 knockdown cells (counter line) | AID 686971 | 360,000 compounds, 2% hits | HT-1080 IDH1 knockdown viability, ATP luminescence, 48 h | Potency, µM (titrated, usually from 46.1 µM), for inactives: top-dose activity, negative = toxicity, most hits filed as cytotoxic;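 also: potency is read from the fitted curve at half-maximal effect; 0% = DMSO wells and -100% = cell-free medium wells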
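After a 2 h attachment period, IDH1KD HT-1080 cells took pin-transferred compound for 48 h at 37 °C; ATP-based luminescence after 10 min room-temperature reagent incubation reported viability.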
TDP1 cell noCPT: qHTS for Inhibitors of human tyrosyl-DNA phosphodiesterase 1 (TDP1): qHTS in cells in absence of CPT; 420,000 compounds, 15% hits; Potency, µM (series often up to 46.2 µM), for the others: at the highest dose activity change, negative = growth inhibition, usual class: inhibitors; DT40 Tdp1-/- hTDP1 cells, no CPT, ATP luminescence, 48 h; AID 686978, 2013; also: potency is read from the fitted curve at half-maximal effect; nearly all actives have a fitted effect of over 55% in size
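Growth of hTDP1-complemented DT40 Tdp1-knockout cells is measured by ATP luminescence after at least 48 hr compound exposure at 37 °C, with DMSO substituting for the 20 nM CPT used in the parallel screen.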
IL-1B inflam inh: inhibitors of inflammasome signaling (IL-1 beta secretion); activity change, % at 57.5 µM; THP-1 LPS/ATP IL-1B secretion, AlphaLISA, 16 h; stronger effect = lower value; 360,000 compounds, 4.7% hits; in the data active = activity change below about -50%; inconclusive = mostly about -30% to -49%
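THP-1 cells pretreated 1 hr with compounds (up to 57.5 uM final), then stimulated with LPS (250 ng/mL final) plus ATP (1.25 mM final); secreted IL-1B measured by AlphaLISA after 16 hr, decreased signal indicating inhibition.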
HT1080-NT tox: kills 2HG-producing HT-1080-NT fibrosarcoma cells. HT-1080-NT fibrosarcoma viability, CellTiter-Glo ATP luminescence, 48 h. Potency, µM (highest dose often 46.1 µM), for inactives: at the top dose activity, negative = less viability, hits mostly cytotoxic. 360,000 compounds, 1.6% hits. AID 686970;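 also: NT is the 2HG producing partner of a matched IDH1 knockdown line; potency is read from the fitted curve at half-maximal effect; 0% = DMSO-treated cells and -100% = media-only wells without cells; nearly all actives have a fitted effect of over 55% in size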
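Compounds were tested in concentration-response format on HT-1080-NT cells for 48 hours at 37 degrees C. Cell viability came from CellTiter-Glo luminescence; curves were classified by r2, response magnitude and activity.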
The depositor's hits bear a star; ? = inconclusive; . = no result given; [ ] = remark or other dose. Unless noted, calls follow the shape of the dose curve; as a rule, active = well fitted curve in the direction sought with a large enough effect; inconclusive = small, poorly fitted or top-dose-only effect, or another doubt; inactive = no such curve, though single readings can be large; an effect the other way counts as inactive or inconclusive. Unless noted, % is scaled to controls: 0 for no effect and ±100 for the full control effect.

SMILES	12-LOX inh	DT40 TDP1 CPT	HT1080 IDH1KD tx	TDP1 cell noCPT	IL-1B inflam inh	HT1080-NT tox
Cc1cccnc1NC(=S)NC(=O)/C=C/c1ccco1	70%	-17%	17%	-18%	7	17%
CCc1cccc(NC(=O)CSc2ncc3c(n2)-c2ccc(Cl)cc2N(Cc2ccccc2)S3(=O)=O)c1	-25%	18µM*	.	16µM*	.	.
CCN(CC)C(c1ccc(C)cc1)c1nnnn1C1CCCCC1 (stereo unspecified)	-38%	?	0%	18µM*	-8	3%
Cc1ccc(Cc2c(C3CCCCC3)nc3c4ccccc4ccn23)cc1	?	?	5%	23µM*	34	4%
CCc1ccc2nc(-c3ccc(C)cc3C)cc(C(=O)O)c2c1	-43%	.	.	.	.	.
O=C(C[C@H]1C[C@H](C(=O)N2CCOCC2)[C@@]2(CCC3CCCC3)c3[nH]c4ccc(Cl)cc4c3CCN2C1=O)NCC12CC3CC(CC(C3)C1)C2	-8%	16µM*	1%	21µM*	43	1%
COc1cc(/C=N/NC(=S)NC2CC3CCC2C3)ccc1O (stereo unspecified)	?	?	-13%	?	0	-12%
Cc1cc(C)n2cc(CSc3nnc(-c4ccccc4)c(-c4ccccc4)n3)nc2n1	0%	21µM*	5%	23µM*	0	-1%
O=[N+]([O-])c1ccc(Sc2ccc(Cl)c(Cl)c2)nc1	-3%	?	-4%	-29%	-58*	2%
COP(=O)(OC)c1nc(-c2ccc(C)cc2)oc1N1CCOCC1	24%	.	.	.	.	.
O=C(N/N=C/c1cccc2ccccc12)c1cccs1	.	26µM*	-23%	?	51	-2%
CCN1C(=O)N[C@H](c2ccc(Br)cc2)C(C(C)=O)=C1C	-16%	21µM*	3%	16µM*	36	2%
Cc1cc(C(C)(C)C)oc1C(=O)N1CCN(C(=O)c2oc(C(C)(C)C)cc2C)CC1	-7%	18µM*	13%	16µM*	46	9%
CC(=O)NC(C)(c1ccccc1)c1nc(-c2cccc3cccnc23)cs1 (stereo unspecified)	-1%	21µM*	16%	15µM*	0	1%
CCOC(=O)c1c(NC(=O)c2ccc(S(=O)(=O)N3CCOCC3)cc2)sc2c1CCN(C)C2	-18%	-26%	4%	?	-4	-12%
COC(=O)C(C)Sc1ccccc1C(=O)O (stereo unspecified)	16%	.	.	.	.	.
CC(=O)NC1(C)CCCN(Cc2cccc(-c3cccc(F)c3)c2)C1 (stereo unspecified)	-1%[176 µM]	.	.	.	.	.
COc1cccc(C(=O)OC(C)C(=O)C23CC4CC(CC(C4)C2)C3)c1OC (stereo unspecified)	-1%	.	.	.	.	.
COc1cccc(C2CC(c3ccccc3Cl)Nc3ncnn32)c1 (stereo unspecified)	15%	26µM*	-3%	?	?	-2%
CCN(CC)CCNC(=O)c1ccc(NC(=O)c2cccc(S(=O)(=O)N3c4ccccc4CC3C)c2)cc1 (stereo unspecified)	-9%	?	?	-17%	-3	?
COc1cccc(CN(CC(=O)NC2CCCC2)C(=O)CCC(=O)Nc2cc(C)on2)c1	21%	-2%	19%	-12%	-1	10%
O=C(OCC(=O)C12CC3CC(CC(C3)C1)C2)c1ccc(O)cc1O	?	?	18µM*	?	?	13µM*
Cc1[nH][nH]c(=O)c1C(c1ccccc1[N+](=O)[O-])C(C#N)C#N (stereo unspecified)	-7%	?	-8%	-28%	-146*	-13%
CCCCN(C)C(=O)CSc1c2c(nc3ccc(Cl)cc13)CCCC2	1%	?	.	?	.	.
CC(C)(CNC(=O)C1CCCCC1C(F)(F)F)C(N)=O (stereo unspecified)	-8%	.	.	.	.	.
SMILES	12-LOX inh	DT40 TDP1 CPT	HT1080 IDH1KD tx	TDP1 cell noCPT	IL-1B inflam inh	HT1080-NT tox
CCOC(=O)N1CCN(C(=O)Cn2ncc3c2-c2ccccc2OC3)CC1	22%	?	-3%	-12%	-20	0%
Cc1ccccc1OCC1CN(Cc2c[nH]c3ccccc23)C(=O)c2c(ccnc2-c2ccc(OCC(=O)O)cc2)O1 (stereo unspecified)	15%	.	.	.	.	.
CC(=O)c1c(C)[nH]c(C(=O)Nc2ccc(C)c(C)c2)c1C	0%	-3%	20%	-2%	-26	?
O=C(Cc1ccc(Cl)cc1)Oc1cccc2cccnc12	.	0.29µM*	-1%	0.82µM*	-100*	3%
CCOc1cc(C(c2c[nH]c3ccccc23)c2c[nH]c3ccccc23)ccc1O	-29%	.	.	.	.	.
O=C(N/N=C/c1c(O)ccc2ccccc12)c1[nH]ncc1Br	?	2.6µM*	?	4.6µM*	99	?
CC(=O)Nc1ccc(Nc2nc(C)nc3c2oc2ccccc23)cc1	0%	?	-29%	?	19	?
CCCn1c(-c2cccs2)nc2ccccc21	-12%	-25%	?	-30%	-21	-4%
C/C(=N\NC(=O)c1n[nH]c2c1CCC2)c1cccs1	321%	1%	17%	-4%	.	16%
O=C(C1=C[C@H](c2ccc(Br)cc2)C[C@H](OCCCCO)O1)N1CCN(Cc2ccccc2)CC1	-28%	23µM*	-2%	?	0	?
Cn1nc(C(=O)N2CCC(C(=O)Nc3ccc4c(c3)OCO4)CC2)c2ccccc2c1=O	18%	.	.	.	.	.
CCCCN(CCCC)S(=O)(=O)c1ccc(C(=O)Nc2nnc(CSC)o2)cc1	0%[57.4 µM]	15µM*	?	9.2µM*	63	-11%
CN(C)c1ccc(-c2nnn(CC(=O)N3c4ccccc4CCc4ccccc43)n2)cc1	-4%	?	2%	16µM*	-2	14%
CN(C)C(=O)c1ccc(Cl)cc1	-11%	.	.	.	.	.
O=c1oc(-c2ccco2)nc2ccccc12	11%	-27%	1%	?	14	4%
COc1ccc(NC(=O)c2ccc(NCCCN3CCOCC3)c([N+](=O)[O-])c2)cc1	?	21µM*	0%	18µM*	?	4%
C=CC(=O)OCCSc1nc(N2CCOCC2)nc(N2CCOCC2)n1	24%	.	.	.	.	.
O=C(NCc1ccccc1CN1CCCC1)c1ccc(OCc2cscn2)cc1	-3%	-21%	2%	10%	-7	10%
CSc1ccccc1NC(=O)CC1CC2CCC1C2 (stereo unspecified)	-28%	.	.	.	.	.
O=C1CSc2ccc(C(=O)Nc3cccc(S(=O)(=O)Nc4ccc(Br)cc4)c3)cc2N1	?	18µM*	.	8.2µM*	?	.
CC1(C)C/C(=N\NC(=S)Nc2ccccc2F)c2cc(O)ccc2O1	?	?	?	4.1µM*	-79*	?
O=c1cc(CSc2nnc(NC3CCCCC3)s2)nc2sccn12	-11%	21%	2%	-7%	38	-5%
Cn1c(-n2cccc2)c(-c2c(-c3ccc(Cl)cc3)[nH]c3c2c(=O)[nH]c(=O)n3C)c(=O)[nH]c1=O	-25%	.	.	.	.	.
CC1=C(C(=O)N2CCOCC2)CC(CC(=O)NCc2cccs2)C(=O)N1Cc1ccccc1 (stereo unspecified)	?	-1%	9%	14%	3	10%
COc1ccc(OC)c(-c2cc(C(=O)Nc3c(C)nn(Cc4ccc(Cl)cc4)c3C)no2)c1	?	?	?	21µM*	-63*	-14%

Source: PubChem (National Center for Advancing Translational Sciences (NCATS))
